# PubChem BioAssay AID651640 (Broad Institute, 2012)
# Out of some 350,000 compounds screened, about 6,000 (1.7%) were called active. Roughly 5% stayed inconclusive and do not appear here. What follows is part of a selection rich in actives, with near analogues and random picks from the rest. Unmarked numbers belong to inactive results. No stated cut-off is given here; in the data, active means CPE inhibition above about 20% (passing the limit was not always enough); inconclusive means no clear call, values can overlap the other calls; tested in BHK-21 cells.
# Assay: protection of cells from dengue 2 killing – plate reader, single concentration, primary screen (AID 651640);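 further: 0% = median of neutral control wells and 100% = median of positive control wells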
# Conditions: DENV2-infected cells, cytopathic effect rescue, at 9.99 µM, active compounds read high
row,Compound,CPE inhibition
1,O=C(NCc1ccccc1Cl)[C@H]1[C@H](CO)[C@H]2Cn3c(cccc3=O)[C@H]2N1C(=O)C1CCC1,-3.74%
2,O=C(COc1ccc2c3c(c(=O)oc2c1)CCC3)NC1CCCCC1,2.16%
3,Cc1noc(C)c1S(=O)(=O)Nc1ccc2c(c1)C(=O)N([C@H](C)CO)C[C@H](C)[C@H](CN(C)S(C)(=O)=O)OCCCC[C@H](C)O2,-2.38%
4,O=C(C1CCN(S(=O)(=O)c2ccc(Br)s2)CC1)N1CCN(C2CCCCC2)CC1,66.2% (active)
5,COc1cc2c(cc1OC)C(Nc1ccc(S(N)(=O)=O)cc1)=NC(C)(C)C2,23.5% (active)
6,C[C@H]1CN([C@@H](C)CO)C(=O)c2cc(N(C)C)ccc2O[C@@H]1CN(C)Cc1ccccc1,1.9%
7,CO[C@H]1CN(C)C(=O)c2ccc(NC(=O)C3CC3)cc2OC[C@H](C)N(Cc2ccncc2)C[C@@H]1C,-0.282%
8,C[C@@H]1CN([C@@H](C)CO)S(=O)(=O)c2ccc(C#CCC3CCCC3)cc2O[C@@H]1CN(C)C,-3.23%
9,COc1cc2c(=O)n(C)c3ccccc3c2cc1OC,0.702%
10,C[C@H](CO)N1C[C@H](C)[C@H](CN(C)C(=O)NC2CCCCC2)Oc2c(NC(=O)C3CC3)cccc2C1=O,20.6% (active)
11,COc1ccccc1NC(=O)N[C@H]1CC[C@@H](CC(=O)NCc2ccc(Cl)c(Cl)c2)O[C@H]1CO,-2.11%
12,C[C@@H]1CN([C@@H](C)CO)C(=O)c2cc(NC(=O)NC3CCCCC3)ccc2O[C@@H](C)CCCCO[C@H]1CN(C)Cc1ccccc1,1.48%
13,Cc1cccc(-c2ccc([C@@H]3[C@H](CO)N4CCCCN(Cc5ccncc5)C[C@@H]34)cc2)c1,-6.55%
14,COCC#Cc1cnc2c(c1)C(=O)N([C@@H](C)CO)C[C@@H](C)[C@H](CN(C)C(=O)C1CCOCC1)O2,4.93%
15,N#C[C@H]1[C@H](c2ccccc2)[C@@H](CO)N1C(=O)c1cccnc1,-0.249%
16,CC(=O)N1[C@H](CO)[C@@H](c2ccc(-c3ccccc3)cc2)[C@H]1CNC(=O)C1CC1,-7.62%
17,OC[C@H]1[C@H](c2ccc(-c3ccccc3F)cc2)[C@H]2CN(Cc3cncnc3)CCCCN21,45.6% (active)
18,O=C(NCCCCc1ccccc1)C1CC(c2ccc([N+](=O)[O-])cc2)=NO1 (stereo not drawn),15.1%
19,CCCNC(=O)N1C[C@H](C)[C@H](OC)CN(C)C(=O)c2cc(NC(=O)CC)ccc2OC[C@H]1C,-0.559%

row,Compound,CPE inhibition
1,CCN(CC)S(=O)(=O)c1ccc(OC)c(NC(=O)CCc2c(C)noc2C)c1,-4.63%
2,C/C=C/c1cnc2c(c1)C(=O)N([C@H](C)CO)C[C@H](C)[C@H](CN(C)C(=O)c1cccc(F)c1)O2,-1%
3,COc1cccc(C(=O)Nc2ccc3c(c2)C(=O)N(C)[C@H]2CC[C@H](CC(=O)N[C@@H](C)c4ccccc4)O[C@H]2CO3)c1,-3.06%
4,O=C(CC1CC1)N1[C@H](CO)[C@@H]2c3ccccc3N(S(=O)(=O)c3ccc(F)cc3)C[C@@H]21,-3.84%
5,CCCN(C)C[C@H]1Oc2ncc(-c3ccccc3OC)cc2C(=O)N([C@H](C)CO)C[C@H]1C,1.17%
6,N#C[C@@H]1[C@@H](c2ccc(-c3ccccc3F)cc2)[C@@H](CO)N1C(=O)c1ccccn1,-0.879%
7,Cc1cc(C(=O)O)ccc1[N+](=O)[O-],-17.9%
8,CO[C@@H]1CN(C)C(=O)c2ccc(NS(=O)(=O)c3cccc(C)c3)cc2OC[C@@H](C)NC[C@H]1C,10.6%
9,Cc1ccc(-c2ccc(CN3C(C(C)C)C(=O)N(Cc4cn(CCC5OCCO5)nn4)CCS3(=O)=O)cc2)cc1 (stereo not drawn),6.07%
10,CCN(CC(=O)NCC(=O)Nc1cccc(C)c1C)Cc1ccccc1,61.4% (active)
11,COc1ccc(S(=O)(=O)N[C@@H]2CC[C@H](CC(=O)N3CCc4ccccc4C3)O[C@H]2CO)cc1,2.67%
12,COc1ccc(C2=NOC(Cn3nc(C(=O)NCc4ccc5c(c4)OCO5)cc3-c3ccccc3)C2)cc1 (stereo not drawn),10.2%
13,C[C@@H]1CN([C@H](C)CO)C(=O)c2cc(NC(=O)Nc3ccc4c(c3)OCO4)ccc2O[C@H]1CN(C)C(=O)Nc1ccccc1,6.05%
14,CO[C@@H]1CN(C)C(=O)c2cc(NC(C)=O)ccc2OC[C@H](C)N(C(=O)Cc2ccccn2)C[C@@H]1C,-0.178%
15,COCC#Cc1cnc2c(c1)C(=O)N([C@H](C)CO)C[C@H](C)[C@H](CN(C)C(=O)Cc1cccnc1)O2,-4.96%
16,CO[C@@H]1CN(C)C(=O)c2cc(NS(=O)(=O)c3cn(C)cn3)ccc2OC[C@@H](C)NC[C@H]1C,-0.807%
17,COc1ccc(-c2cc(NC=O)c3ncc(-c4ccccc4)n3c2)cc1OC,8.91%
18,CCCNC(=O)[C@@H]1[C@@H](CO)[C@@H]2Cn3c(cccc3=O)[C@H]1N2C(=O)C1CC1,-2.53%
19,C[C@@H]1CN([C@@H](C)CO)C(=O)Cc2cc(NC(=O)Nc3ccc(C(F)(F)F)cc3)ccc2O[C@H]1CN(C)Cc1ccc(C(=O)O)cc1,30.9% (active)

row,Compound,CPE inhibition
1,O=C1CN(S(=O)(=O)c2ccccc2)C[C@H]2[C@H](c3ccc(C4=CCCC4)cc3)[C@@H](CO)N12,-1.48%
2,CO[C@@H]1CN(C)C(=O)c2cc(NC(=O)c3ccccc3)ccc2OC[C@@H](C)N(C(C)=O)C[C@@H]1C,-5.72%
3,CCN1C(=O)N[C@@H](CCc2ccccc2)C(C(=O)OC)=C1C,-5.47%
4,O=C(NCC[C@H]1CC[C@@H](NC(=O)c2ccncc2)[C@@H](CO)O1)Nc1ccc(Cl)cc1,3.84%
5,CCCCCCNC(=O)O[C@]12C[C@@H](C(=O)OC)[C@@H](C(=O)OC)C[C@@]1(O)CN(S(=O)(=O)c1ccc(C)cc1)C2,-1.36%
6,C[C@@H]1CN([C@@H](C)CO)C(=O)Cc2cc(NC(=O)Nc3ccc(F)cc3)ccc2O[C@@H]1CN(C)S(=O)(=O)c1ccccc1,76.2% (active)
7,CO[C@@H]1CN(C)C(=O)c2cc(NC(=O)C3CC3)ccc2OC[C@H](C)N(C(=O)c2ccccc2F)C[C@H]1C,-0.841%
8,O=C(C[C@@H]1CC[C@@H](NC(=O)CC2CC2)[C@H](CO)O1)NCc1ccc(-c2ccccc2)cc1,2.21%
9,CCCC#Cc1ccc([C@H]2[C@H]3CN(Cc4cncnc4)CCCCN3[C@H]2CO)cc1,-10.9%
10,C[C@@H]1CN([C@@H](C)CO)C(=O)c2cccc(NC(=O)c3ccc(-c4nccs4)cc3)c2O[C@H]1CN(C)Cc1ccc(Cl)c(Cl)c1,-8.98%
11,C[C@@H]1CN([C@@H](C)CO)C(=O)c2cc(NC(=O)Nc3ccc4c(c3)OCO4)ccc2O[C@@H](C)CCCCO[C@@H]1CN(C)C(=O)Nc1ccc2c(c1)OCO2,0.286%
12,N#C[C@H]1[C@@H](c2ccccc2C2=CCCC2)[C@H](CO)N1C(=O)c1cccc(F)c1,19.5%
13,CN(C)CC(=O)N1[C@@H](CO)[C@H](c2ccccc2)C12CN(C(=O)c1cccc(F)c1)C2,49.2% (active)
14,O=C(NC[C@@H]1N[C@@H](CO)[C@H]1c1ccc(-c2cccnc2)cc1)c1cccc(F)c1,41.5% (active)
15,O=C(C[C@H]1CC[C@H](NC(=O)CCN2CCCCC2)[C@@H](CO)O1)Nc1ccccc1,-7.71%
16,O=C(c1ccccn1)N1CC2(C1)[C@@H](c1ccccc1)[C@@H](CO)N2C(=O)C1CCCCC1,4.48%
17,CC(C)NC(=O)N(C)C[C@H]1OCCCC[C@H](C)Oc2ccc(NS(=O)(=O)c3cccs3)cc2C(=O)N([C@H](C)CO)C[C@@H]1C,-5.44%
18,C[C@@H]1CN([C@H](C)CO)C(=O)Cc2cc(NC(=O)Nc3cccc4ccccc34)ccc2O[C@@H]1CN(C)Cc1ccc(C(F)(F)F)cc1,20.3% (active)
